The values that follow come from PubChem BioAssay (Tox21).

Molecules are shown by their SMILES. Records with an inconclusive call do not appear. The source made the active and inactive calls. Calls follow the shape of the dose curve; as a rule, active = well fitted activation curve with a large enough effect in the signal ratio in the repeat runs, with a control signal flat (not every such curve was filed as active); inconclusive = weak or mixed curves; inactive = flat fitted curve, though single readings scatter; the % refers to the signal ratio.

This assay can be described thus: qHTS assay for small molecule activators of the heat shock response signaling pathway (AID 743210). To be noted: HeLa HSE-bla reporter, beta-lactamase ratio, 5 h; series mostly up to 62.6 µM. The source says: U.S. Tox21 Program National Center for Advancing Translational Sciences [NCATS] NIH Chemical Genomics Center [NCGC] U.S. Environmental Protection Agency [EPA] National Institutes of Environmental Health Sciences [NIEHS] National Toxicology Program [NTP] U.S. Food and Drug Administration [FDA] Tox21 Assay Overview: Various chemicals, environmental and physiological stress conditions may lead to the activation of heat shock response/ unfolded protein response (HSR/UPR). There are three heat shock transcription factors (HSFs) (HSF-1, -2, and -4) mediating transcriptional regulation of the human HSR. To identify the compounds that activate HSR signaling, HSE-bla HeLa cell line (Invitrogen, Carlsbad, CA, USA) containing a beta-lactamase reporter gene under the control of the heat shock response elements was used to screen the Tox21 10K compound library.
Tox21 Assay Protocol Summary: The CellSensor HSE-bla HeLa cells (Invitrogen, Carlsbad, CA, USA) were dispensed at 1500 cells/6uL/well into 1536-well black wall/clear bottom plates using a Multidrop combi (Thermo Fisher Scientific, Waltham, MA) dispenser. After the assay plates were incubated at 37 C and 5% CO2 overnight, 23 nL of compounds dissolved in DMSO, positive controls or DMSO only was transferred to the assay plate by a Pintool station (Kalypsys, San Diego, CA). The plates were incubated at 37 C for 5 h. After 1 uL of LiveBLAzerTM B/G FRET substrate was added using a Flying Reagent Dispenser (Beckman Coulter, Indianapolis, IN, USA), the plates were incubated at room temperature for 2.5 h, and fluorescence intensity was measured by an Envision plate reader (PerkinElmer, Shelton, CT).
Background: In qHTS, concentration-response curves come from the screen itself.
`COC[C@H](c1ccc(C(F)(F)F)cc1)N1CCN(C2(C)CCN(C(=O)c3c(C)ncnc3C)CC2)C[C@H]1C`: the outcome was inactive.

On to `Cc1ccccc1Br`, for which the result was inactive. The entry for `CC1=CC(C)C(C=O)C(C)C1` (stereo not given) is “inactive”. Then `CC(C)CCCCCCN`, with “inactive”; and `O=[N+]([O-])c1ccc(CCO)cc1`, with “inactive”.

For the molecule `CC(C)N1C(=O)c2ccccc2C1=O`, the result was inactive. Then `C=C(C)C(=O)OCCCCCCCCCCCCCCCCCC`, with “inactive”.

As to `O=C1OC(=O)c2cc([N+](=O)[O-])ccc21`, the result was inactive. For `COCCOC(=O)CC#N`, the result was inactive. The entry for `NS(=O)(=O)c1cc2c(cc1C(F)(F)F)NC(Cc1ccccc1)NS2(=O)=O` (stereo not given) is “inactive”.

Turning to `CC(C)c1cccc(O)c1`, the result was inactive. The entry for `C=C(C)C(=O)NCCCN(C)C` is “inactive”; for `CCCCCCCCN(C)CCCCCCCC` it is “inactive”; for `NC(N)=NS(=O)(=O)c1ccc(N)cc1` it is “inactive”. Then `[O-][N+](=Nc1ccccc1)c1ccccc1`, with “inactive”; and `CC(=O)NC(Cc1ccccc1)C(=O)O` (stereo not given), with “inactive”; and `CN(C)N=Nc1ccccc1`, with “inactive”. Then `CCCCc1ccc2cccc(S(=O)(=O)O)c2c1`, with “inactive”; and `C=CC(=O)OCCCCCC`, with “inactive”. With `C[C@H]1O[C@@H](n2cc(F)c(=O)[nH]c2=O)[C@H](O)[C@@H]1O`, the result was inactive.

`C#CC(O)CCCCC` (stereo not given): the outcome was inactive.

Take `C=C(C)C(=O)NCCC[N+](C)(C)C`: the outcome was inactive. The entry for `O=C(O)c1ccccc1S` is “inactive”; for `COC(C(=O)O)c1ccccc1` (stereo not given) it is “inactive”; for `CCOC(=O)Cn1c(=O)sc2cccc(Cl)c21` it is “inactive”. The entry for `C=CCOCC(O)CS(=O)(=O)O` (stereo not given) is “inactive”; for `C1CCCCCCCCCCC1` it is “inactive”; for `NC(=O)CCCCC1CCSS1` (stereo not given) it is “inactive”. With `O=C(O)/C=C/c1ccc(Cn2ccnc2)cc1`, the outcome was inactive. The entry for `C[N+](C)(C)CC[N+]1(C)Cc2c(Cl)c(Cl)c(Cl)c(Cl)c2C1` is “inactive”; for `CO[Si](OC)(OC)OC` it is “inactive”; for `Cn1ccc2cc3c(cc21)CCN3C(=O)Nc1cccnc1` it is “inactive”. The entry for `C1=C\CC/C=C\CC/C=C\CC/1` is “inactive”. Then `C=C(C)C1CC=C(C)C(O)C1` (stereo not given), with “inactive”. For the molecule `CO[Si](CCCNCCC[Si](OC)(OC)OC)(OC)OC`, the result was inactive. The entry for `CCCCOCC(C)OCC(C)O` (stereo not given) is “inactive”.

For the molecule `Nc1ncnc2c1ncn2Cc1c(F)cccc1Cl`, the outcome was inactive.

With `COC(=O)CCCC(=O)O`, the outcome was inactive. Then `CCCCCCOC(=O)c1ccccc1O`, with “inactive”. The entry for `C#CC(O)C(CC)CCCC` (stereo not given) is “inactive”.
